Data published in the supplement of paper PMC6555819.

Test system: PPARg:RXRa 30nM:10nM, anti-RXR (NR concentration 30 nM, RXRa partner concentration 10 nM)
Experiment: PBM binding z-score (relative to random genomic background probes); higher = stronger binding; sequences stand for … in GC…GCGATTGACAGCGTAGAATGAAGG
Procedure, shortened: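 Antibodies against each partner of ligand-free nuclear receptor dimers (one per run) detected binding on custom Agilent 4×180K protein-binding microarrays after 1 h incubation. The double-stranded probes had 34-nt variable regions carrying direct-repeat seeds, single-nucleotide variants, half-site ablations and random human genomic background sequences. Binding z-scores, from regression-normalized fluorescence, use the random background probes as reference.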

Sequence	PBM binding z-score
ATCGAAAGGTCGTGAGGTGTGTATACAGAAAGGC	1.61
GGAACGAGGGCAAAGGTGATAGCATCTGTCGACG	7.51
ATATGGAGGTTAAGGGTCATTCAGGTTGGTTCGC	7.43
ATCGAAAGGTCGTGAGGTGACTATACAGAAAGGC	1.98
CGTCAAAGTTCAACTAAGGTAACTTAAAGCACGC	2.4
CGGCCAAGGTCAAAGGTCAGTGAAGAGATGACGG	8.13
ATCTCTAGGTAAAGGTCAGTGAAAGATCGATAGA	4.39
CGTCCAAGGTCATAAGAGGTCAGTGAAGACAGAT	2.54
CCTAGTTGGCCAAGGTCACACACGCTATAGGTAC	0.959
CCTTACGGGTCACGGGGTTATAGCACGACGAGCG	3.95
TAGCCTAGGTCATTCAGGGGTCAGTATAGAAAGC	1.78
TCTAGTTGGTTACGGAGGTCACACACGACGGGTA	3.44
AATACAGGGTCGCTAGGCCAGAGTAGGTACGAAT	0.105
ATACCAAGGTGATCGTGAGTTCGTTGATACTAAC	0.101
CGTCCAAGGTCAATGCTAGGTCACTGAAAGCATT	1.68
TTACCAAGGTCAGCTGAGGTCGTTGATCCAACTC	1.27
ATCGAAAGGTCGACGAGTTGAGTATACACCGTTT	1.17
TTACAAAGGTGAGCTGAGGTCGTTGATCCAACTC	0.713
GGAACGAGGGCATTCGAGTTGATAGCATGGCGAT	-0.23
CCGACTGGGGCAAAGGTTACCACACTCAGTACGA	8.43

Sequence	PBM binding z-score
CGTCAAAGTTCAACTAATGTAACGTAAAGCACGC	2.95
CCTTACGGGTCACTCTAGGTTATAGCATCGGAGT	1.3
GCTTACGGGTCAAAGGTTATAGTATGAATAGAAT	8.51
CCTACAGGGCCAAAGGTCATTGATTCCAATGCTC	8.14
TAGCCTAGGTCATGGGCCAGTTTACCACGCGAAC	0.612
CGTCCAAGGTAAGAGAGGTCAGTGAATGCCGAGT	-0.312
CCGACGGGGGCAGAAAGGTTACCATACCATCCGG	0.967
CCTACTGGGCCAAAGGTCAGTGATTCCAATGCTC	9.62
AGTCAAAGTTCATCTTGGTAACGTAAGATATGCT	3.31
ATACCAAGGTTATCGTGAGGTCGTTGATACTAAC	0.633
TCTCGGAGGTCACGAAGGTCAGAGCTTTCCAGAG	4.57
CCTTGCGGGTCACTGACAGGTTATAGCATTTGGA	1.63
CTCGAAAGGTCGTCCTCAGGTGAGTATACCAAAC	0.492
CAAACTAGGTCACCGGAAAGTCAAAGTCCGCATG	5.72
TAGCCTAGGTCATTCAGGGGCCAGAATAGAAAGC	0.331
CACACTAGGTCAAGAGGTCAAAGTCCGCTTCCCG	7.67
CTCGAAAGGTCGTGCTCAGGTGAGTATGCCAAAC	1.25
CAAACTAGGTCACAGAGGTCGAAGTCCGTGCGTA	5.15
CGTCCAAGGTCAGAGAGGTCATTGAATGCCGAGT	1.68
